This is an account of results in PubChem BioAssay (NCATS).

Where “and” joins values, the source holds several entries; their conditions need not be identical. Equal entries are not always repeated. Inconclusive results are not listed. Calls of active or inactive are those of the source. Unless noted, the call rests on the fitted dose curve; in most records, active means well fitted curve in the direction sought with a large enough effect; inconclusive means small, poorly fitted or top-dose-only effect, or another doubt; inactive means no such curve, though single readings can be large; an effect the other way counts as inactive or inconclusive.

The target of experiment [1] is Alpha-galactosidase A (Homo sapiens) (UniProt P06280). As to the kind of experiment: Counterscreen for Glucocerebrosidase Inhibitors: qHTS Assay for Human alpha-Galactosidase at pH 4.5 (AID 992). Further: 0% is about no effect. Put shortly: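 Fluorogenic 1536-well qHTS at pH 4.5 (citrate, Tween-20): 2 nM enzyme, 80 uM 4-MU-alpha-galactoside, 20 min room temperature, NaOH/glycine stop. Titration 0.7 nM to 77 uM, data normalized to no-enzyme and full-activity controls, Hill-fitted AC50.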
Alpha-galactosidase A (Homo sapiens), sequence (P06280 whole entry, looked up): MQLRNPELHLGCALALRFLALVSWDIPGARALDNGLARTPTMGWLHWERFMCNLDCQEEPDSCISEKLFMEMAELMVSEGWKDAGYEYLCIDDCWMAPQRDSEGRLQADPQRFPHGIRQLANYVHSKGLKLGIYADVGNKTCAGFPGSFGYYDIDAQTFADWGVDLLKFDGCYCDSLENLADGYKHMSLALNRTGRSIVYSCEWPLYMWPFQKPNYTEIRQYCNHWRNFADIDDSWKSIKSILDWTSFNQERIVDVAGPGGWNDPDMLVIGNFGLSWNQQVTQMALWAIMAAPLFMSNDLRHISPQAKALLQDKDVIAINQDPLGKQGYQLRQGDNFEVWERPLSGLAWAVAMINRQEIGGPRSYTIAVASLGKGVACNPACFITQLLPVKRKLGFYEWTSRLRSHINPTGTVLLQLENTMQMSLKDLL

Experiment [2] has as its target alpha-glucosidase (Oryza sativa, rice) (UniProt Q653V4). As to the kind of experiment: Counterscreen for Glucocerebrosidase Inhibitors: qHTS Assay for Rice alpha-Glucosidase at pH 5.0 (AID 997).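 Further: 0% = full activity with enzyme and -100% = basal without enzyme.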 Summed up: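 Endpoint fluorogenic assay at pH 5.0: compounds (0.7 nM to 77 uM) titrated against 4 nM rice enzyme and 400 uM 4-MU-alpha-glucoside for 20 min at room temperature; NaOH/glycine stop, read ex 365/em 440 nm, Hill-fitted AC50.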

Experiment [3] in a line: qHTS Assay for Lipid Storage Modulators (AID 1519; calls by dose curve; on activity change, negative = inhibition: on the % scale 0 is the no-effect control and ±100 the full control effect). Conditions: Drosophila S3 cells, BODIPY lipid droplet/cell ratio, laser cytometry, cells loaded with oleic acid. Summed up: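 Cells seeded at 5,000 per well were treated with compounds over a concentration series and loaded with oleic acid (400 uM, as added). Lipid droplet fluorescence (488 nm excitation, 500-530 nm channel) was read by laser-scanning cytometry and normalized to 20 uM Triacsin C.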
On the technique in general: In qHTS, concentration-response curves come from the screen itself.

Experiment [4] concerns the target DNA repair nuclease/redox regulator APEX1 (Homo sapiens) (UniProt P27695). As to the kind of experiment: qHTS Validation Assay for Inhibitors of the Human Apurinic/apyrimidinic Endonuclease 1 (APE1) (AID 1705;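 further: TAMRA fluorescence gain over two minutes as APE1 cuts a quenched THF abasic duplex; on the % scale 0 is the no-effect control and ±100 the full control effect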). Put shortly: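 qHTS, 1536-well. APE1 + cpd 15 min RT → 50 nM TAMRA/BHQ-2 THF-abasic dsDNA substrate → kinetic fluorescence, 3 reads/60 s; delta(read3−read1) = reaction progress. No-enzyme buffer = negative control.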

Experiment [5] can be described thus: Counterscreen for APE1 Inhibitors: Fluorescent Dye Displacement Validation Assay (AID 1707).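 Further: plate controls were ThO with dsDNA and no compound for no effect and ThO without dsDNA for full effect.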 Put shortly: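 Counterscreen flags promiscuous DNA binders: compounds displacing ThO from duplex DNA (abasic THF site, 50 nM) reduce 540 nm emission (480 nm excitation). ThO 250 nM final; Tris-HCl pH 7.5 with NaCl, MgCl2 and Tween-20.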
A short description of experiment [6]: Cell Viability - LYMP2-023 (AID 975).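 Further: cellular ATP measured by luciferase luminescence as viability proxy; cells exposed to compound for 24 hours at 37 °C; plate controls were DMSO only for no effect and 92 µM tetraoctylammonium bromide control for full effect; nearly all actives have a fitted effect of over 55% in size.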 Put shortly:
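CellTiter-Glo luminescence after 30 min at room temperature; decrease in intracellular ATP reflects toxicity. Cells: human lymphoblastoid line, 2500/well, 24 hr compound exposure at 37 C. AC50 fitted to standard Hill equation from concentration-response.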

Experiment [7] can be described thus: Cell Viability - LYMP2-025 (AID 976).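 Further: plate controls were DMSO only for no effect and tetraoctylammonium bromide control for full effect.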 Put shortly:
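CellTiter-Glo luminescence (cellular ATP) after 24 h compound exposure at 37 C; LYMP2-025 human lymphoblastoid cells, 2500/well, complete medium. Tetraoctylammonium bromide positive control. AC50 by Hill equation fit of qHTS concentration-response.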

Experiment [8] can be described thus: Cell Viability - LYMP2-002 (AID 977).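 Further: plate controls were DMSO only for no effect and 92 µM tetraoctylammonium bromide for full effect.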 Summed up:
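Human lymphoblastoid cells, 2500/well, complete medium; 5 h 37 C settle; compound 24 h 37 C; CellTiter-Glo, 30 min RT; luminescence. Decrease in ATP = cytotoxicity; AC50 via Hill equation.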

Experiment [9] can be described thus: Cell Viability - LYMP2-006 (AID 978).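 Further: cells exposed to compound for 24 hours; on the % scale 0 is the no-effect control and ±100 the full control effect; nearly all actives have a fitted effect of over 60% in size.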 Summed up: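 Cells are seeded at 2500 per well and rested 5 hr at 37 C. Compounds are added across a concentration series for 24 hr at 37 C, after which ATP is quantified by luciferase luminescence.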
A short description of experiment [10]: Cell Viability - LYMP2-007 (AID 979).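 Further: cells exposed to compound for 24 h before reading; 0% = DMSO only and the negative end = 92 µM tetraoctylammonium bromide; nearly all actives have a fitted effect of over 60% in size.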 Summed up: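 qHTS cytotoxicity: 2500 cells/well, 5 hr 37 C settle, compound 24 hr 37 C, CellTiter-Glo 30 min RT, luminescence. Decrease in ATP = toxicity. AC50 by standard Hill equation; tetraoctylammonium bromide positive control.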
Experiment [11] can be described thus: Cell Viability - LYMP2-012 (AID 982).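 Further: cellular ATP by luciferase luminescence where a drop means cytotoxicity; cells exposed to compound for one day before reading; 0% = DMSO only and full loss = 92 µM tetraoctylammonium bromide; nearly all actives have a fitted effect of over 55% in size.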
Experiment [12] in a line: Cell Viability - LYMP2-014 (AID 983).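 Further: plate controls were DMSO only for no effect and 92 µM tetraoctylammonium bromide for full effect; nearly all actives have a fitted effect of over 50% in size.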 Put shortly: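 2500 cells/well, 5 hr 37 C; cpd 24 hr 37 C, complete medium; CellTiter-Glo 30 min RT, luminescence; ATP loss = toxicity; AC50 via Hill eqn; tetraoctylammonium bromide positive control.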
A short description of experiment [13]: Cell Viability - LYMP2-016 (AID 984).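 Further: cells exposed to compound for 24 hours at 37 °C; on the % scale 0 is the no-effect control and ±100 the full control effect; nearly all actives have a fitted effect of over 55% in size.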 Summed up:
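Cells were seeded at 2500 per well and rested 5 hr before a 24 hr compound exposure at 37 C. Viability was then gauged as cellular ATP by luciferase luminescence, with AC50 values fitted to the Hill equation.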

Experiment [14] in a line: Cell Viability - LYMP2-018 (AID 985).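 Further: plate controls were DMSO only for no effect and tetraoctylammonium bromide at 92 µM for full effect; nearly all actives have a fitted effect of over 50% in size.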 Summed up:
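2500 cells/well; 5 hr 37 C; cmpd 24 hr 37 C, complete medium; CellTiter-Glo 30 min RT; luminescence. Tetraoctylammonium bromide positive control. AC50 via Hill fit.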

The nature of experiment [15]: Cell Viability - LYMP2-022 (AID 987).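 Further: 0% = DMSO alone and full effect = tetraoctylammonium bromide at 92 µM; nearly all actives have a fitted effect of over 55% in size.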 Summed up:
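Luminescent ATP read-out (CellTiter-Glo, 30 min, RT) after 24 hr, 37 C compound exposure of 2500 human lymphoblastoid cells/well in complete medium. Cytotoxicity taken as concentration-dependent ATP loss; AC50 from standard Hill equation.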

A short description of experiment [16]: Cell Viability - LYMP2-024 (AID 988).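 Further: plate controls were DMSO only for no effect and 92 µM tetraoctylammonium bromide for full effect; nearly all actives have a fitted effect of over 60% in size.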 Put shortly: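 ATP-based luminescence (CellTiter-Glo, 30 min RT) after 24 h compound exposure at 37 C of 2500 lymphoblastoid cells/well; decrease in ATP taken as cytotoxicity. qHTS concentration-response fitted to standard Hill equation for AC50.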
The nature of experiment [17]: Cell Viability - LYMP2-026 (AID 989). Further: on the % scale 0 is the no-effect control and ±100 the full control effect; nearly all actives have a fitted effect of over 50% in size. Put shortly:
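qHTS cytotoxicity: 2500 cells/well, 5 hr 37 C, compound 24 hr 37 C, CellTiter-Glo 30 min RT, luminescence. Tetraoctylammonium bromide positive control. AC50 via standard Hill fit.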

The nature of experiment [18]: Cell Viability - LYMP1-002 - Assay at 24 hr (AID 993). Further: on the % scale 0 is the no-effect control and ±100 the full control effect. Put shortly: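 CellTiter-Glo luminescence (intracellular ATP) after 24 h compound exposure, 37 C, in LYMP1-002 human lymphoblastoid cells; decreased ATP taken as cytotoxicity. AC50 from standard Hill fit of concentration-response curves.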
Experiment [19] is described as follows: Cell Viability - LYMP1-002 - Assay at 40 hr (AID 994).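 Further: 0% = DMSO only and full inhibition = 92 µM tetraoctylammonium bromide; nearly all actives have a fitted effect of over 60% in size.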 Summed up:
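qHTS cytotoxicity; 2500 cells/well, 5 hr 37 C settle, compound 40 hr 37 C. CellTiter-Glo, 30 min RT, luminescence (ATP). Concentration-response, Hill fit → AC50. Pos. ctrl tetraoctylammonium bromide.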

Experiment [20] can be described thus: Validation of Assay for Modulators of Lamin A Splicing (AID 1459; active means well fitted curve in the direction sought with a large enough effect in the signal ratio; the % refers to the signal ratio;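 further: cells exposed to compound for two days before reading; 0% is about no effect; ratio rise marks activators and ratio drop marks inhibitors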). Summed up: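 HeLa S3 lamin A-EGFP/DsRed2 stable clone, 600 cells/well, Opti-MEM 2% FBS; compounds by pin tool; 48 hrs, 37 °C/5% CO2; Acumen 488 nm scan, objects 10-100 um; GFP/RFP intensity ratio.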
Where [21] appears, read: measured here: cell count channel max response.
[22] abbreviates: measured here: lipid channel max response.

DNA repair nuclease/redox regulator APEX1 (Homo sapiens), sequence (P27695 whole entry, looked up): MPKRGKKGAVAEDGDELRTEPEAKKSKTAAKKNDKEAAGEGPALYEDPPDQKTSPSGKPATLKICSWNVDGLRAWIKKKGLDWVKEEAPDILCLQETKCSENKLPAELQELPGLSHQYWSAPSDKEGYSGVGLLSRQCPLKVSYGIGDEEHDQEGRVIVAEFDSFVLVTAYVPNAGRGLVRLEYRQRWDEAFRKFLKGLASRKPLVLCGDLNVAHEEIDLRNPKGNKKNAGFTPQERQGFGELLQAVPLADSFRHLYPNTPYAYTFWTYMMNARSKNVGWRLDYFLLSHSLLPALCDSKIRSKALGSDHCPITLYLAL

As to `CCN1CCC[C@H]1CNC(=O)c1cc(S(N)(=O)=O)ccc1OC`, the outcome in experiment [1], in experiment [2], in [4] and in experiment [5] was inactive. Also, the activity change, negative = inhibition is -2.7% (inactive) in [3] (at 25.7 µM (top of the series)); -2.29% (inactive) and -0.529% (inactive) in experiment [3] (at 57.5 µM (top of the series)). Moreover, the max response in experiment [3] (setting [21]) was -6.81% and 8.22% and 14.9%; in [3] (setting [22]) it was -10.9% and 9.44% and 14.1%.
As to `NC(N)=Nc1nc(CSCC/C(N)=N/S(N)(=O)=O)cs1`, the call in experiment [1], in [2], in [4] and in experiment [5] was inactive. The activity change, negative = inhibition in [3] (at 25.7 µM (top of the series)) was -0.328% (inactive); in experiment [3] (at 57.5 µM (top of the series)), 0.654% (inactive). The max response in experiment [3] (setting [21]) is 10.2% and -8.15%; in experiment [3] (setting [22]), 9.12% and -7.51%.
Turning to `COc1ccc2c3c1OC1C[C@@H](O)C=C[C@@]31CCN(C)C2` (some centres not stated), the activity change, negative = inhibition was -1.59% (inactive) in experiment [3] (at 25.7 µM (top of the series)) and -3.75% (inactive) in experiment [3] (at 57.5 µM (top of the series)). Moreover, the max response was 1.47% and -27.6% in experiment [3] (setting [21]); -1.31% and -11.1% in experiment [3] (setting [22]).
Consider `COc1cc(O)c2c(c1)C(=O)c1cc(C)cc(O)c1C2=O`, for which the activity change, negative = inhibition in experiment [3] (at 57.5 µM (top of the series)) is 2.34% (inactive). Moreover, the max response turned out to be 7.65% in experiment [3] (setting [21]) and 11.5% in experiment [3] (setting [22]).
For `CC(=O)c1ccc(S(=O)(=O)NC(=O)NC2CCCCC2)cc1`, the Potency entry in experiment [6], in [8], in experiment [9], in [10], in experiment [11] and in [12] was “inactive” in each case. Besides, the Potency result in experiment [13], in experiment [14], in experiment [15], in experiment [16], in experiment [17] and in experiment [18] was “inactive” in each case. In experiment [19], the Potency result was “inactive”. In addition, the compound was called inactive in [7], in [1], in [2], in [4] and in [5]. In addition, the activity change, negative = inhibition was -0.412% (inactive) in experiment [3] (at 25.7 µM (top of the series)) and 2.09% (inactive) in [3] (at 57.5 µM (top of the series)). For the same compound, the max response is -7.61% and -6.03% in [3] (setting [21]); -6.16% and -3.34% in experiment [3] (setting [22]).
`COc1ccc(-c2coc3cc(O)cc(O)c3c2=O)cc1`: the activity change, negative = inhibition in experiment [3] (at 57.5 µM (top of the series)) is 4.62% (inactive) and -2.47% (inactive). Besides, the max response in experiment [3] (setting [21]) is -4.41% and 15.8%; in experiment [3] (setting [22]), 0.883% and 14.1%.
As to `O=C1NCC2(CCN(CCc3ccccc3)CC2)O1`, the compound was called inactive in experiment [1], in experiment [2], in [20], in experiment [4] and in [5]. Further, the activity change, negative = inhibition in experiment [3] (at 25.7 µM (top of the series)) is -2.42% (inactive); in experiment [3] (at 57.5 µM (top of the series)), 11.9% (inactive) and -0.152% (inactive). Also, the max response in experiment [3] (setting [21]) is -3.3% and 25.9% and -24.6%; in experiment [3] (setting [22]), -4.45% and 48.5% and -24.1%.
